From article PMC5540273 (PLoS ONE, 2017)

Experiments:
Conditions in all cases: concentration: 1 μM, replicates: in singlicate; n = 1
[1] = tested on: T1, HASPIN
T1 construct: gene GSG2

[2] = tested on: HCK
[3] = tested on: HIPK1
[4] = tested on: HIPK2
[5] = tested on: HIPK3
[6] = tested on: HIPK4
[7] = tested on: HPK1
[8] = tested on: HUNK
[9] = tested on: ICK
[10] = tested on: IGF1R
[11] = tested on: T2, IKK-alpha
T2 construct: gene CHUK

[12] = tested on: T3, IKK-beta
T3 construct: gene IKBKB

[13] = tested on: T4, IKK-epsilon
T4 construct: gene IKBKE

[14] = tested on: INSRR
[15] = tested on: INSR
[16] = tested on: IRAK1
[17] = tested on: IRAK3
[18] = tested on: IRAK4
[19] = tested on: ITK
[20] = tested on: JAK1(JH1domain-catalytic)
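Also: KINOMEscan kinase panel screen.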

SMILES | %Inh [1] | %Inh [2] | %Inh [3] | %Inh [4] | %Inh [5] | %Inh [6] | %Inh [7] | %Inh [8] | %Inh [9] | %Inh [10] | %Inh [11] | %Inh [12] | %Inh [13] | %Inh [14] | %Inh [15] | %Inh [16] | %Inh [17] | %Inh [18] | %Inh [19] | %Inh [20]
Oc1cc(Nc2ccnc3cc(I)ccc23)ccc1F [GW552771] | 28% | 76% | 42% | 59% | 20% | 10% | 37% | 2% | 0% | 0% | 31% | 19% | 0% | 0% | 0% | 50% | 25% | 11% | 0% | 4%
O=C(Nc1n[nH]c2nc(-c3ccc(O)cc3)ccc12)C1CC1 [SB-710363] | 36% | 35% | 94.4% | 91.8% | 90.5% | 21% | 17% | 0% | 98.5% | 0% | 0% | 0% | 7% | 0% | 0% | 0% | 0% | 0% | 0% | 6%
Cl.c1ccc(-c2ccc3c(Nc4ccc5[nH]ccc5c4)ccnc3c2)nc1 [GW440138] | 23% | 19% | 0% | 0% | 0% | 0% | 10% | 0% | 0% | 40% | 17% | 8% | 19% | 0% | 0% | 28% | 0% | 3% | 0% | 12%
CN(C)S(=O)(=O)c1cc(-c2ccc3nccc(-c4cccc(S(N)(=O)=O)c4)c3c2)cnc1N [GSK1669921] | 71% | 0% | 49% | 36% | 44% | 48% | 41% | 0% | 44% | 0% | 0% | 0% | 0% | 24% | 42% | 0% | 29% | 9% | 16% | 12%
O=C(O)C(F)(F)F.O=C(O)C(F)(F)F.O=c1[nH]ccc2nc(N[C@@H]3CCCNC3)nc(Nc3ccc(S(=O)(=O)N4CCOCC4)cc3)c12 [GSK2177277] | 81% | 92.6% | 83% | 92.9% | 97.2% | 54% | 98.2% | 0% | 88% | 90.8% | 100% | 98.1% | 75% | 99.2% | 97.6% | 99.6% | 22% | 83% | 86% | 99%
CCCCc1nn2ncccc2c1-c1ccnc(Nc2ccc(N3CCN(C)CC3)cc2)n1 [GW684941] | 25% | 73% | 24% | 0% | 32% | 71% | 61% | 0% | 17% | 16% | 41% | 23% | 16% | 21% | 36% | 94.9% | 79% | 43% | 5% | 0%
Cl.Cl.NCC(NC(=O)c1cc(-c2ccccc2)c(-c2ccnc3[nH]ccc23)s1)c1ccccc1 (stereo not drawn) [GSK1321561] | 90.3% | 0% | 18% | 28% | 47% | 50% | 68% | 11% | 3% | 0% | 1% | 3% | 0% | 0% | 12% | 40% | 15% | 0% | 11% | 29%
CSc1cccc2c(-c3ccncn3)c(-c3ccc(F)cc3)nn12 [GW514786] | 17% | 0% | 9% | 0% | 10% | 32% | 21% | 8% | 0% | 19% | 0% | 0% | 5% | 3% | 10% | 10% | 24% | 0% | 10% | 1%
O=C(Nc1cccc(-c2nn3ccccc3c2-c2ccnc(Nc3cccc(C(F)(F)F)c3)n2)c1)c1c(F)cccc1F [GSK292658] | 0% | 96.9% | 0% | 0% | 0% | 0% | 21% | 0% | 0% | 0% | 0% | 3% | 1% | 12% | 16% | 0% | 0% | 12% | 6% | 0%
Cc1occc1-c1ncc(OC[C@@H](N)Cc2c[nH]c3ccccc23)cc1-c1ccc2[nH]nc(C)c2c1.O=C(O)C(F)(F)F [GSK682037] | 65% | 0% | 0% | 0% | 7% | 35% | 90% | 79% | 0% | 7% | 0% | 0% | 0% | 9% | 9% | 0% | 0% | 0% | 12% | 0%
Nc1ncc(-c2ccc3nccc(-c4ccncc4)c3c2)cc1S(=O)(=O)N1CCOCC1 [GSK1627798] | 50% | 0% | 37% | 15% | 25% | 76% | 49% | 0% | 36% | 35% | 21% | 9% | 11% | 15% | 35% | 31% | 73% | 16% | 11% | 3%
CCn1c(-c2nonc2N)nc2c(C#CC(C)(C)O)nc(OC[C@H](N)c3ccccc3)cc21 [GSK943949] | 22% | 0% | 21% | 0% | 14% | 0% | 30% | 3% | 0% | 0% | 0% | 0% | 13% | 0% | 0% | 0% | 0% | 8% | 0% | 19%
Nc1ncnc2c1nc(-c1ccccc1)n2-c1ccccc1 [SKF-97293] | 38% | 27% | 7% | 16% | 35% | 9% | 21% | 0% | 19% | 12% | 50% | 44% | 12% | 16% | 7% | 39% | 40% | 10% | 8% | 0%
Cn1cc(-c2ccc3c(c2)CCN3C(=O)Cc2cccc(F)c2)c2c(N)ncnc21 [GSK2603358] | 0% | 13% | 0% | 0% | 8% | 0% | 57% | 13% | 0% | 23% | 15% | 43% | 76% | 0% | 0% | 41% | 0% | 22% | 11% | 18%
CCS(=O)(=O)c1ccc(OC)c(Nc2nccc(-c3c(-c4cccc(NC(=O)c5c(F)cccc5F)c4)nn4ncccc34)n2)c1 [GSK326180] | 0% | 77% | 0% | 0% | 1% | 0% | 25% | 22% | 21% | 57% | 27% | 27% | 13% | 21% | 45% | 28% | 1% | 29% | 5% | 20%
Cc1ccc(S(=O)(=O)Nc2ccc(Nc3nccc(Nc4cccc5[nH]ncc45)n3)cc2)cc1 [GSK581271] | 0% | 0% | 0% | 0% | 1% | 0% | 23% | 2% | 0% | 10% | 10% | 3% | 0% | 0% | 0% | 29% | 62% | 43% | 29% | 44%
COC(=O)Nc1nc2ccc(Oc3ccc(NC(=O)Nc4cc(C(F)(F)F)ccc4F)cc3)cc2n1C.Cl [GW692089] | 50% | 0% | 0% | 3% | 0% | 69% | 0% | 12% | 0% | 0% | 77% | 18% | 0% | 0% | 0% | 18% | 0% | 0% | 0% | 3%
COc1cc(Nc2nccc(N3CCC(NC(=O)Nc4cccc(C(C)=O)c4)C3)n2)cc(OC)c1OC (stereo not drawn) [GSK1379753] | 0% | 0% | 0% | 0% | 3% | 0% | 55% | 0% | 11% | 0% | 0% | 10% | 20% | 0% | 1% | 77% | 86% | 40% | 34% | 0%
